Screens deposited in PubChem by Buhrlage Lab, Dana-Farber Cancer Institute and Novartis Institutes for BioMedical Research (Cambridge, Mass).
USP28 inh: inhibitors of human USP28 deubiquitinase | purified USP28, Ub-rhodamine cleavage fluorescence, 30 min | hit rate 3% among 47,000 | Q96RU2 | inhibition, % at 25 µM | AID 1645857
USP30 block: human USP30 deubiquitinase inhibition; Q70CQ3; purified USP30, Ub-rhodamine cleavage fluorescence; inhibition, % at 25 µM; hit rate 5.3% among 47,000; AID 1645860
USP17 inh: blocks human USP17 ubiquitin-rhodamine cleavage; A8MUK1; purified USP17, Ub-rhodamine cleavage fluorescence, 3 h; inhibition, % at 50 µM; hit rate 6.5% among 47,000; AID 1645855
Target sequence (A8MUK1 whole entry, looked up): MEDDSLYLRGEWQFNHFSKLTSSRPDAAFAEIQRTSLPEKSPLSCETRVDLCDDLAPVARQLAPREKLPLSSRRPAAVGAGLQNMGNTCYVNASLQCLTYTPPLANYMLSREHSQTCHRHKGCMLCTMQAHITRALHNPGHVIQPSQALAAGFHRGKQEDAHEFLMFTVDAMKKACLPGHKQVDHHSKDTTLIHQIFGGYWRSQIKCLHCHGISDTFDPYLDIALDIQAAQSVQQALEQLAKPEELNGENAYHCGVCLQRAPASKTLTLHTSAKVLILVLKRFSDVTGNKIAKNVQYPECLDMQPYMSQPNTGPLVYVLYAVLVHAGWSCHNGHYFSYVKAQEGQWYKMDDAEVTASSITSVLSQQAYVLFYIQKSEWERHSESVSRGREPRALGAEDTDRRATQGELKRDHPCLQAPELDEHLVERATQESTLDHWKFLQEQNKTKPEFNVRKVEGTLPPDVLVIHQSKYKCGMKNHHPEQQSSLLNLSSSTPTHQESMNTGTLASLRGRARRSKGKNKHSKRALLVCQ
OTUD3 inh: blocks human OTUD3 ubiquitin-rhodamine cleavage. purified OTUD3, Ub-rhodamine fluorescence, 2 h. inhibition, % at 25 µM. hit rate 0.7% among 47,000. AID 1645858
* hit, by the source's call; x = no result given. Rows were chosen to be rich in hits. Some 11% of all compounds tested hit in one or more screens of this group. No stated cut-off is given here; in the data, active means inhibition above about 30%; inactive means the rest.

SMILES	USP28 inh	USP30 block	USP17 inh	OTUD3 inh
Cc1nc2c(C)cccn2c(=O)c1Cc1nnc(SCC(=O)Nc2ccccc2)n1C	-4	33*	36*	-5
CC(=O)c1ccccc1NC(=O)COc1ccc(-c2ccc(C#N)cc2)cc1	9	5	78*	5
Cc1ccc(N2CCN(CCc3nc4cc(NS(=O)(=O)c5ccc(F)cc5)ccc4n3C)CC2)cc1	-2	-19	9	-13
Cc1ccc(-n2cc(C(=O)N3CCN(c4ccccc4)CC3)nn2)cc1	10	44*	40*	8
COc1ccc2c(c1)c(N1CCCC1=O)c(C(=O)NCc1cccc(OC)c1OC)n2C	57*	14	2	5
COc1ccc(O)c(C(=O)c2cc(C#N)c(=O)n(-c3cccc(C(F)(F)F)c3)c2)c1	10	-33	17	-15
O=C(Nc1cc(Cl)cc(Cl)c1)c1csnn1	3	6	58*	0
Cc1[nH]nc(NC(=O)C2COc3ccccc3O2)c1-c1ccccc1 (centres undefined)	53*	25	39*	37*
O=S(=O)(c1cccc(Cl)c1F)N1CCC2(CC1)CC2c1nc(-c2cccnc2)no1 (centres undefined)	1	17	-23	1
Cc1cccc(CCN2C(=O)CCc3c(C)nc(C4CCCNC4)nc32)c1 (centres undefined)	11	27	14	16
COc1cccc(NC(=O)C2C3C=CC4(O3)C2C(=O)N(CCc2ccccc2Cl)C4C(=O)NC2CCCCC2)c1 (centres undefined)	-1	39*	39*	32*
O=C(/C=C/c1ccccc1)Nc1nc(-c2ccccc2)c(-c2ccccc2)s1	16	22	11	11
O=c1[nH]cccc1NS(=O)(=O)c1ccc(F)cc1	5	-33	86*	-9
CCOC(=O)C1CCCN(C(=O)C(=O)c2cn(CC(=O)N3CCCCC3)c3ccccc23)C1 (centres undefined)	8	0	34*	3
COC(=O)c1cc2sc(C)cc2n1Cc1ccccc1F	16	-17	12	9
COc1cccc(C(=O)Oc2ccc3c(C)c(C)c(=O)oc3c2)c1	10	13	49*	10
Cc1nc(-c2ccc(-c3noc(-c4ccnn4C)n3)cc2)cs1	0	40*	33*	-5
O=C(Cn1c(COc2ccccc2)nc2ccccc21)Nc1cc(Cl)cc(Cl)c1	12	31*	16	8
CCOC(=O)c1cccc(NC(=O)Nc2cccn3nc(C)nc23)c1	83*	14	-14	-4
COc1cc(-c2cc(-c3ccccc3Br)nc(N)c2C#N)cc(OC)c1OC	-22	-40	-7	-16
CC(=O)Nc1ccc(NC(=O)Nc2ccc(F)cc2)cc1	19	30*	34*	7
Cc1cccc(OCCCSc2nc3ccc(C)cc3[nH]2)c1	28	24	22	15
COc1cccc(NC(=O)CC2Sc3ccccc3NC2=O)c1 (centres undefined)	17	39*	32*	13
O=C1C/C(=C\c2cccc([N+](=O)[O-])c2)Cc2ccccc21	30	38*	8	5
COC(=O)c1ccc(NC(=O)/C=C/c2ccc(F)cc2)cc1	96*	90*	86*	14
SMILES	USP28 inh	USP30 block	USP17 inh	OTUD3 inh
O=C1CC(c2ccccc2)n2nc(NC(=O)c3ccccc3)nc2N1 (centres undefined)	10	11	5	6
Cc1nc2ccccc2n1CC(=O)OCc1cccc(Cl)c1	0	-4	8	-7
Cc1ccc(NC(=O)c2nnn(-c3ccccc3)n2)cc1F	56*	6	5	12
CCCN1Cc2cccc(C(=O)NCc3ccc(OC)cc3)c2C1=O	11	1	-21	-3
Clc1ccc(CSc2nc3c(c(N4CCOCC4)n2)CCCC3)cc1	16	16	8	12
O=C(Nc1ccc2c(c1)OCO2)C(Cc1cc(Cl)cc2c1OCOC2)C(=O)c1ccccc1 (centres undefined)	-4	2	0	1
Cc1cc(SCc2ncon2)c(C)cc1Cl	69*	12	x	11
Cc1ccccc1CNC(=O)Cn1c(=O)n(-c2ccccc2)c2ncccc21	-10	14	47*	-3
Cc1ccc(C(=O)N2C[C@@H]3C[C@H](NC(=O)c4cccnc4)[C@H]2C3)cc1F	4	10	-15	9
CCc1cccc(NC(=O)c2cc(-c3ccccn3)n[nH]2)c1	-8	16	-44	-4
CC(OC(=O)c1ccc(Cl)cc1)C(=O)NCC1CCCCC1 (centres undefined)	15	31*	26	10
